Assay results published in PubChem BioAssay (NCI).
The panel holds about 83,000 compounds, 20% with a hit somewhere; the sample as a whole holds those more often.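 The endpoint reported here, percent growth, reads 100 for growth as untreated, 0 for no net growth and -100 for all cells dead.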 Calls of active or inactive are those of the source. How the source made its calls: active means growth percent below 10; inactive means the rest.

How the values were obtained:
Assay in all cases: NCI-60 one-dose screen, 48 h (100 = growth as untreated, 0 = no growth, -100 = all killed)
NCI-H23 lung = test system: NCI-H23 lung
NCI-H226 lung = settings: 10 µM unless noted
NCI-H322M lung = test system: NCI-H322M lung
HOP-62 NSCLC = test system: HOP-62 NSCLC
NCI-H460 lung = test system: NCI-H460 lung
HOP-92 NSCLC = test system: HOP-92 NSCLC
NCI-H522 lung = test system: NCI-H522 lung
A549/ATCC NSCLC = test system: A549/ATCC NSCLC
786-0 renal = test system: 786-0 renal
COLO 205 colon = settings: 10 µM unless noted
DU-145 prostate = test system: DU-145 prostate
K-562 leukemia = test system: K-562 leukemia
MALME-3M melanoma = test system: MALME-3M melanoma
MDA-MB-231 breast = test system: MDA-MB-231 breast
RXF 393 renal = settings: 10 µM unless noted
SF-268 CNS = test system: SF-268 CNS
SF-295 CNS = test system: SF-295 CNS
SF-539 CNS = test system: SF-539 CNS
UACC-257 melanoma = test system: UACC-257 melanoma
M14 melanoma = settings: 10 µM unless noted

Measured: growth

CN(C)CCNc1ncc(F)c(-c2cnc3cc(-c4cnn(C)c4)ccn23)n1
inactive: NCI-H23 lung; 0.005 µM 101% | NCI-H23 lung; 30 µM 56.9% | NCI-H226 lung 76.5% [30 µM] | NCI-H322M lung; 0.005 µM 95.6% | NCI-H322M lung; 30 µM 44.7% | HOP-62 NSCLC; 0.005 µM 103% | HOP-62 NSCLC; 30 µM 60.2% | NCI-H460 lung; 0.005 µM 101% | NCI-H460 lung; 30 µM 15.7% | HOP-92 NSCLC; 0.005 µM 105% | HOP-92 NSCLC; 30 µM 61.4% | NCI-H522 lung; 0.005 µM 92.4% | NCI-H522 lung; 30 µM 51.9% | A549/ATCC NSCLC; 0.005 µM 101% | A549/ATCC NSCLC; 30 µM 34.3% | 786-0 renal; 0.005 µM 102% | 786-0 renal; 30 µM 44.2% | COLO 205 colon 25.8% [30 µM] | DU-145 prostate; 0.005 µM 107% | DU-145 prostate; 30 µM 27.5% | K-562 leukemia; 0.005 µM 102% | K-562 leukemia; 30 µM 41.6% | MALME-3M melanoma; 0.005 µM 99.7% | MALME-3M melanoma; 30 µM 53.5% | MDA-MB-231 breast; 0.005 µM 98.4% | MDA-MB-231 breast; 30 µM 54.3% | RXF 393 renal 110% [0.005 µM] | SF-268 CNS; 0.005 µM 100% | SF-268 CNS; 30 µM 57.7% | SF-295 CNS; 0.005 µM 102% | SF-295 CNS; 30 µM 70.8% | SF-539 CNS; 0.005 µM 97.2% | SF-539 CNS; 30 µM 46.3% | UACC-257 melanoma; 0.005 µM 100% | UACC-257 melanoma; 30 µM 93.5% | M14 melanoma 107% [0.005 µM]

COc1ccc(Nc2ncnc3ccc(-c4cncc(NS(C)(=O)=O)c4)cc23)cc1Cl
active: HOP-92 NSCLC; 10 µM unless noted -7.88% | NCI-H522 lung; 10 µM unless noted 9.61%
inactive: NCI-H23 lung; 10 µM unless noted 35.4% | NCI-H226 lung 56% | NCI-H322M lung; 10 µM unless noted 54.6% | HOP-62 NSCLC; 10 µM unless noted 39.2% | NCI-H460 lung; 10 µM unless noted 75.9% | A549/ATCC NSCLC; 10 µM unless noted 64.5% | 786-0 renal; 10 µM unless noted 58.3% | COLO 205 colon 30.2% | DU-145 prostate; 10 µM unless noted 46.9% | K-562 leukemia; 10 µM unless noted 28.1% | MALME-3M melanoma; 10 µM unless noted 36.2% | MDA-MB-231 breast; 10 µM unless noted 21.6% | RXF 393 renal 26.8% | SF-268 CNS; 10 µM unless noted 24.9% | SF-295 CNS; 10 µM unless noted 55.8% | SF-539 CNS; 10 µM unless noted 18.9% | UACC-257 melanoma; 10 µM unless noted 37% | M14 melanoma 51.5%

C#Cc1cc(C(=O)Nc2ccc(CN3CCN(C)CC3)c(C(F)(F)F)c2)ccc1C
active: K-562 leukemia; 10 µM unless noted 7.97% | UACC-257 melanoma; 10 µM unless noted -32.9% | M14 melanoma -70.4%
inactive: NCI-H23 lung; 10 µM unless noted 88.2% | NCI-H226 lung 83.6% | NCI-H322M lung; 10 µM unless noted 88.5% | HOP-62 NSCLC; 10 µM unless noted 88.5% | NCI-H460 lung; 10 µM unless noted 71.6% | HOP-92 NSCLC; 10 µM unless noted 58.5% | NCI-H522 lung; 10 µM unless noted 96.1% | A549/ATCC NSCLC; 10 µM unless noted 70.8% | 786-0 renal; 10 µM unless noted 52.2% | COLO 205 colon 56.3% | DU-145 prostate; 10 µM unless noted 85.8% | MALME-3M melanoma; 10 µM unless noted 23.6% | MDA-MB-231 breast; 10 µM unless noted 59.2% | RXF 393 renal 76.3% | SF-268 CNS; 10 µM unless noted 82.5% | SF-295 CNS; 10 µM unless noted 77% | SF-539 CNS; 10 µM unless noted 44%

CCN(CC)CC(=O)Nc1ccc2ncnc(Nc3ccc(Oc4cccc(F)c4)c(Cl)c3)c2c1
active: K-562 leukemia; 10 µM unless noted 2.08% | M14 melanoma -33.8%
inactive: NCI-H23 lung; 10 µM unless noted 74.9% | NCI-H226 lung 87.6% | NCI-H322M lung; 10 µM unless noted 65.6% | HOP-62 NSCLC; 10 µM unless noted 80.4% | NCI-H460 lung; 10 µM unless noted 36.9% | HOP-92 NSCLC; 10 µM unless noted 39.5% | NCI-H522 lung; 10 µM unless noted 64.6% | A549/ATCC NSCLC; 10 µM unless noted 55.7% | 786-0 renal; 10 µM unless noted 59.7% | COLO 205 colon 68.8% | DU-145 prostate; 10 µM unless noted 57% | MALME-3M melanoma; 10 µM unless noted 45.2% | MDA-MB-231 breast; 10 µM unless noted 49.3% | RXF 393 renal 43.2% | SF-268 CNS; 10 µM unless noted 58.8% | SF-295 CNS; 10 µM unless noted 87.2% | SF-539 CNS; 10 µM unless noted 83.5% | UACC-257 melanoma; 10 µM unless noted 67.2%

OCCN1CCN(c2cc(-c3cccc(OC(F)(F)F)c3)nc3ccc(N4CCCC4)cc23)CC1
inactive: NCI-H23 lung; 10 µM unless noted 74.4% | NCI-H226 lung 70.1% | NCI-H322M lung; 10 µM unless noted 80% | HOP-62 NSCLC; 10 µM unless noted 48.4% | NCI-H460 lung; 10 µM unless noted 11.3% | HOP-92 NSCLC; 10 µM unless noted 34.1% | NCI-H522 lung; 10 µM unless noted 66.4% | A549/ATCC NSCLC; 10 µM unless noted 36.2% | 786-0 renal; 10 µM unless noted 63.1% | DU-145 prostate; 10 µM unless noted 58% | MALME-3M melanoma; 10 µM unless noted 34.6% | MDA-MB-231 breast; 10 µM unless noted 58.2% | RXF 393 renal 51% | SF-268 CNS; 10 µM unless noted 66.6% | SF-295 CNS; 10 µM unless noted 72.5% | SF-539 CNS; 10 µM unless noted 66.4% | UACC-257 melanoma; 10 µM unless noted 65.2% | M14 melanoma 27.5%
active: COLO 205 colon -18.8% | K-562 leukemia; 10 µM unless noted -10.2%

Brc1ccc(/C=C(/C2=NCCN2)n2ccc3ccccc32)cc1
inactive: NCI-H23 lung; 10 µM unless noted 87% | NCI-H226 lung 62.1% | NCI-H322M lung; 10 µM unless noted 75.7% | HOP-62 NSCLC; 10 µM unless noted 68.3% | NCI-H460 lung; 10 µM unless noted 76.4% | HOP-92 NSCLC; 10 µM unless noted 34.3% | NCI-H522 lung; 10 µM unless noted 62.7% | A549/ATCC NSCLC; 10 µM unless noted 77.9% | 786-0 renal; 10 µM unless noted 81.6% | COLO 205 colon 64.8% | DU-145 prostate; 10 µM unless noted 63.1% | K-562 leukemia; 10 µM unless noted 45.7% | MALME-3M melanoma; 10 µM unless noted 75.4% | MDA-MB-231 breast; 10 µM unless noted 58.9% | RXF 393 renal 50.6% | SF-268 CNS; 10 µM unless noted 77.7% | SF-295 CNS; 10 µM unless noted 85.1% | SF-539 CNS; 10 µM unless noted 88.8% | UACC-257 melanoma; 10 µM unless noted 78.8% | M14 melanoma 65.1%
